Assay [1] addresses Tyrosine-protein kinase CSK (Homo sapiens) (UniProt P41240). Particulars: at 1 µM.
Assay [2] deals with T1, Discoidin domain-containing receptor 2 (Homo sapiens) (UniProt Q16832).
T1 sequence (whole entry): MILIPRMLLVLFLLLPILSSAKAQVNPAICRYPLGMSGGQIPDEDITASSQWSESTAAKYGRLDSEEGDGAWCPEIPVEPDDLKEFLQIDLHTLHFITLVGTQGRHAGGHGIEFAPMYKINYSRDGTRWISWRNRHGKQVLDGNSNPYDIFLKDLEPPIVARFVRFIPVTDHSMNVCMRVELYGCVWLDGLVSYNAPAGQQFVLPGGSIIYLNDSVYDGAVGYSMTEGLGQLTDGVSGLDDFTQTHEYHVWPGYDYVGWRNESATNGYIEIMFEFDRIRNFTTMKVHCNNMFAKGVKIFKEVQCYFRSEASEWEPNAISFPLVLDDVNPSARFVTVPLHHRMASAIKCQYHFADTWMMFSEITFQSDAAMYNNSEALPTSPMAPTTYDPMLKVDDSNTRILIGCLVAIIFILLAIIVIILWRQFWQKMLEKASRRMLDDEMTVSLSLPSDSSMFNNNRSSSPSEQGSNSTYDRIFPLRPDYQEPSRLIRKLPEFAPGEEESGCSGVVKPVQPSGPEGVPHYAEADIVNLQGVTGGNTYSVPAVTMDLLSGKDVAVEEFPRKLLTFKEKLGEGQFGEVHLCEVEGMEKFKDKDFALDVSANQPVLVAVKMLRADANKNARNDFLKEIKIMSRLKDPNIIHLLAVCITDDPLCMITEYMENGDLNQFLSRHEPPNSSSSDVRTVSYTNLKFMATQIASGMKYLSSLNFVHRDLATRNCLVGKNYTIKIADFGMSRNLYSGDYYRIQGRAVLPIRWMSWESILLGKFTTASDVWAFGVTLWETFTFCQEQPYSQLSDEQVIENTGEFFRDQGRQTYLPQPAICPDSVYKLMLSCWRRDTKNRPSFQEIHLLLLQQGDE
Particulars: at 0.1 µM.

The target in assay [3] is T1, Discoidin domain-containing receptor 2 (Homo sapiens). Particulars: at 1 µM.
Assay [4] addresses Epidermal growth factor receptor (Homo sapiens) (UniProt P00533). Particulars: at 0.1 µM.
Assay [5] has the same target. The conditions noted are these: at 1 µM.
The subject of assay [6] is Epidermal growth factor receptor (Homo sapiens), P00533 [L858R]. Particulars: at 0.1 µM.
The test system is the same in assay [7]. Particulars: at 1 µM.
Assay [8] concerns Epidermal growth factor receptor (Homo sapiens), P00533 [L861Q]. The conditions noted are these: at 0.1 µM.
Chain of Epidermal growth factor receptor (Homo sapiens), P00533 [L861Q] (P00533 whole entry L861Q): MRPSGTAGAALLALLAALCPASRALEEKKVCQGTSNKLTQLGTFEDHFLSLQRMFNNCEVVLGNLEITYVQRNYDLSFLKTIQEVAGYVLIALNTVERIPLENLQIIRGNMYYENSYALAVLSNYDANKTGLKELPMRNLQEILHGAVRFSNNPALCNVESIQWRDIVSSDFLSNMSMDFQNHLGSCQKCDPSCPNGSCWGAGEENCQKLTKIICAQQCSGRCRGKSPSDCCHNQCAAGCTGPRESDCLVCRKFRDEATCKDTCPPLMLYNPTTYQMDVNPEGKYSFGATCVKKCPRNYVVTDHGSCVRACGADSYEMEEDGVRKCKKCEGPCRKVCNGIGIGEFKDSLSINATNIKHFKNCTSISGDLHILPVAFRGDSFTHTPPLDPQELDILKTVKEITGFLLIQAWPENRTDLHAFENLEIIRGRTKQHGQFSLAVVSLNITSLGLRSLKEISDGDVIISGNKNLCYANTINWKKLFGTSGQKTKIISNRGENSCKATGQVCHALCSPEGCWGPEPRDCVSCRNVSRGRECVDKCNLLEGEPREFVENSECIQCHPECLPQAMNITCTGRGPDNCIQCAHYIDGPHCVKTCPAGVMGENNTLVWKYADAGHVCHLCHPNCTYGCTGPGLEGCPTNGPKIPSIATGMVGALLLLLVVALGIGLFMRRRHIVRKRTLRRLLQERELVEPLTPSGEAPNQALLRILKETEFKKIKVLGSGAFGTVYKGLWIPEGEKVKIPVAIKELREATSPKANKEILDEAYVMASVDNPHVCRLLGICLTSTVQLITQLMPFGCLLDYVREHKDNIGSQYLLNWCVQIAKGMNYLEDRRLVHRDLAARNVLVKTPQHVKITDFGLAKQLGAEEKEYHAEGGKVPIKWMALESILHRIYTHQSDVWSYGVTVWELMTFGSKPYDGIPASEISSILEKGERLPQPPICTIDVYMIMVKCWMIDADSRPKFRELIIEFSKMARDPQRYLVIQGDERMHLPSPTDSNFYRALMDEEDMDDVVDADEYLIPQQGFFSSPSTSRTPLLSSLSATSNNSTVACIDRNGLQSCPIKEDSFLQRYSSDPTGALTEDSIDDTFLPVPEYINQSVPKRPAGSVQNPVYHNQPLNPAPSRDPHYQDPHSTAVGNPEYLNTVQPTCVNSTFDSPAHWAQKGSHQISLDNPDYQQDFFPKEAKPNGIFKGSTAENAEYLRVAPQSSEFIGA
Assay [9] shares this test system. The conditions noted are these: at 1 µM.
Assay [10] deals with Epidermal growth factor receptor (Homo sapiens), P00533 [T790M]. The conditions noted are these: at 0.1 µM.
Chain of Epidermal growth factor receptor (Homo sapiens), P00533 [T790M] (P00533 whole entry T790M): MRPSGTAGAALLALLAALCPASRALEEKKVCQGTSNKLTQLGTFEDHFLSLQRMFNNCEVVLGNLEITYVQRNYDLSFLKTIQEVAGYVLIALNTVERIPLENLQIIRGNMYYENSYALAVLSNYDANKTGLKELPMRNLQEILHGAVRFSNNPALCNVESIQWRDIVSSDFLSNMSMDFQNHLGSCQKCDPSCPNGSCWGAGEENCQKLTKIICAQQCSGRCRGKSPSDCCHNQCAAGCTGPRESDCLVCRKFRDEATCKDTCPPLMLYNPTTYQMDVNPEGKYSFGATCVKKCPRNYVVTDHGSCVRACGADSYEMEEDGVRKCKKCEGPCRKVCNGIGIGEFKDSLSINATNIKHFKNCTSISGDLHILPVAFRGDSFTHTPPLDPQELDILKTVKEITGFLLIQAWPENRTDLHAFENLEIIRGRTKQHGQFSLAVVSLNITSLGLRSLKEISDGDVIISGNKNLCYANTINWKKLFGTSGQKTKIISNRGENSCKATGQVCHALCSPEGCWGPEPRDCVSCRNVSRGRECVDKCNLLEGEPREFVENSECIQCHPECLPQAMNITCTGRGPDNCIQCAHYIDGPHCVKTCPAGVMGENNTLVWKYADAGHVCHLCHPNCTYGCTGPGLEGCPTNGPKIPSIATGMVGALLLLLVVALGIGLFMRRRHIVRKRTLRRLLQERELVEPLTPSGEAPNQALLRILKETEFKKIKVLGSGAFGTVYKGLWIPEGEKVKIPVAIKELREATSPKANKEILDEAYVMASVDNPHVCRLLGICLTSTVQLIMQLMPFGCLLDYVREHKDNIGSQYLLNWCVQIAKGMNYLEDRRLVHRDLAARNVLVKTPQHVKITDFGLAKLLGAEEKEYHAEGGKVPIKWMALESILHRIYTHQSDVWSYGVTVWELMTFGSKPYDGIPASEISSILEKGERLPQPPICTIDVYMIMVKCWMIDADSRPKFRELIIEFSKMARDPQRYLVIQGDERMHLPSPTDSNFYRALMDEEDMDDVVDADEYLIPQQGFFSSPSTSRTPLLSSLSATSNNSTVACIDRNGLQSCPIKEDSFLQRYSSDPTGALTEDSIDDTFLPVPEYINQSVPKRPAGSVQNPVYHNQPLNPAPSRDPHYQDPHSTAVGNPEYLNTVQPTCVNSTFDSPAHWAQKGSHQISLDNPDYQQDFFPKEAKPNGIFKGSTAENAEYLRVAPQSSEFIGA

Structures are written as SMILES.

As a reminder, the inhibition is the relative decrease from the control value, in per cent.

Chain of Epidermal growth factor receptor (Homo sapiens), P00533 [L858R] (P00533 whole entry L858R): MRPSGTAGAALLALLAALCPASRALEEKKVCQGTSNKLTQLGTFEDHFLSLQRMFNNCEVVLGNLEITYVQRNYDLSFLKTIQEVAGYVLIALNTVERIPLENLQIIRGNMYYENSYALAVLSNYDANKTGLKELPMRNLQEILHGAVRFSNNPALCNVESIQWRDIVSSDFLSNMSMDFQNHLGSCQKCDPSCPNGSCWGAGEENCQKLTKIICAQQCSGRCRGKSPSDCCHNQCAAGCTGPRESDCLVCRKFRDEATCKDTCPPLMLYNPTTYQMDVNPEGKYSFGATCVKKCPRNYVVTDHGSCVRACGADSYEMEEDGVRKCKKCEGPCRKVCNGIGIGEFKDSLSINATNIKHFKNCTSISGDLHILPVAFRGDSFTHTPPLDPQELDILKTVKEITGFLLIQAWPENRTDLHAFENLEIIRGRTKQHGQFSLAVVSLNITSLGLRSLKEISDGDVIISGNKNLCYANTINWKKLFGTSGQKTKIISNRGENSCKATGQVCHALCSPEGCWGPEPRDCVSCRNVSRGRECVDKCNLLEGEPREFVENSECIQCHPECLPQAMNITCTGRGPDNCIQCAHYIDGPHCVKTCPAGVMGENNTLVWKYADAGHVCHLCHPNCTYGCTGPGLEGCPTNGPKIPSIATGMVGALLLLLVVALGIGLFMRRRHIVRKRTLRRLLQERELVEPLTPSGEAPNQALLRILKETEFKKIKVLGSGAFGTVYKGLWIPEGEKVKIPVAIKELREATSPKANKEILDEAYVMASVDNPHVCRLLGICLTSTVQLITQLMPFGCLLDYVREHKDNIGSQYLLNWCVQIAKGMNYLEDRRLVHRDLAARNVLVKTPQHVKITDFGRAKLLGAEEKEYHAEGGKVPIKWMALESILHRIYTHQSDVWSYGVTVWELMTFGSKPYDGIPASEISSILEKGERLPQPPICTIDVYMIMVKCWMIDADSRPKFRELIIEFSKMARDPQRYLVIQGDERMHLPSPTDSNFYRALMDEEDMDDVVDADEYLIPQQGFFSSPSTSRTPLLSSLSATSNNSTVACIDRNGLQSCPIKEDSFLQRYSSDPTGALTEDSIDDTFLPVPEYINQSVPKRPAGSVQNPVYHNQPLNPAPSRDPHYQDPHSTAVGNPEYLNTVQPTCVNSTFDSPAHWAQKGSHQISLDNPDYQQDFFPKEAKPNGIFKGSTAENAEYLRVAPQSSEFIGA
Chain of Epidermal growth factor receptor (Homo sapiens) (P00533 whole entry): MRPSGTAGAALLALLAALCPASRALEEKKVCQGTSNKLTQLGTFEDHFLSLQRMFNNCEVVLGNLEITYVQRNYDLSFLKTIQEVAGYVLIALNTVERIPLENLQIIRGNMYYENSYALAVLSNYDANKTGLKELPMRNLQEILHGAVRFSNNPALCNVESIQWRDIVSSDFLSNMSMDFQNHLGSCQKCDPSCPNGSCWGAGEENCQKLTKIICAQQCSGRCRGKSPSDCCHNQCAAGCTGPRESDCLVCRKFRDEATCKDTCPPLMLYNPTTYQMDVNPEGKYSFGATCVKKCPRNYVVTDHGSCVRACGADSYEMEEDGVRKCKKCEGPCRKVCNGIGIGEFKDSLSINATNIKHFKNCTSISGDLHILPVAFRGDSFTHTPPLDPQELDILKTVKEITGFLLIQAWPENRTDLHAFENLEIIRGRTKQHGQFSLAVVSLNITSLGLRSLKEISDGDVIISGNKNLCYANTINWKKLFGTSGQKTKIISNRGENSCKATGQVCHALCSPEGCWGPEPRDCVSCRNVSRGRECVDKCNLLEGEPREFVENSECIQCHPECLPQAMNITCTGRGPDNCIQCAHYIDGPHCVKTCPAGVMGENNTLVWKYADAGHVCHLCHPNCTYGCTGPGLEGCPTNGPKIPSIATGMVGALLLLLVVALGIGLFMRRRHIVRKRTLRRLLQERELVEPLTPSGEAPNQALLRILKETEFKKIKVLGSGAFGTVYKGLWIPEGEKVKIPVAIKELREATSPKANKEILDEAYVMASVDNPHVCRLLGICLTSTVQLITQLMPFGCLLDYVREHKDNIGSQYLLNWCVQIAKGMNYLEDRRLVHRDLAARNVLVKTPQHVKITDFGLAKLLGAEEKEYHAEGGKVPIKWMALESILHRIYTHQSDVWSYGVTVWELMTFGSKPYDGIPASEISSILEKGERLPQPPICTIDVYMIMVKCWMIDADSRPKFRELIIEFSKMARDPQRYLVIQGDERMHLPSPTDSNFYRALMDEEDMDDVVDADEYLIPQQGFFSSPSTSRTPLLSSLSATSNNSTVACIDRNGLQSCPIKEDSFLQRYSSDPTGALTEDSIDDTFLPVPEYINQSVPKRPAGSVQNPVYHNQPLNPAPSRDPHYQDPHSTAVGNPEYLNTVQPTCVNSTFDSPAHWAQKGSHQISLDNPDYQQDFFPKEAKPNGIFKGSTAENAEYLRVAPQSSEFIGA

Regarding `c1cnn2ncc(-c3ccnc(Nc4ccc5c(c4)OCCO5)n3)c2c1`, the inhibition in [1] came out at 14.9%; in assay [2], 2.85%; in [3], 2.07%; in assay [4], 1.88%; in assay [5], 4.28%; in assay [6] it was 3.09%. Further, the inhibition in assay [7] is 11%; in assay [8], 3.71%; in assay [9] it was 5.7%; in assay [10] it was 2.81%.

Take `CCn1c(-c2nonc2N)nc2cnc(Oc3cccc(NC(=O)c4ccc(OCCN5CCOCC5)cc4)c3)cc21`: the inhibition is 2.94% in assay [1]; 1.27% in assay [2]; -0.68% in [3]; 1.37% in [4]; 3% in [5]; 1.72% in assay [6]. For the same compound, the inhibition was found to be 2.23% in assay [7], 2.62% in assay [8], 2.57% in assay [9] and 0.97% in [10].

For the compound `CCn1c(-c2nonc2N)nc2cncc(C(=O)N3CCNCC3)c21`, the inhibition turned out to be 4.45% in assay [1]; 1.63% in assay [2]; 1.68% in assay [3]; 1.08% in [4]; 2.62% in [5]; 3.95% in assay [6]. Besides, the inhibition in assay [7] is 3.98%; in [8] it was 3.22%; in assay [9], 5.49%; in [10], 2.68%.

Consider `O=C1NC(=O)C(N2CCc3ccccc32)=C1c1ccc(Cl)cc1`, for which the inhibition in assay [1] was 0.75%; in [2], 3.2%; in assay [3], 8.8%; in assay [4], -0.66%; in assay [5], 3.22%; in [6] it was -1.38%. Moreover, the inhibition stood at 5.23% in assay [7], 4.7% in assay [8], 2.74% in assay [9] and 2.82% in assay [10].

As for `CCn1c(-c2nonc2N)nc2cncc(C(=O)N3CC[C@H](N)C3)c21`, the inhibition in [1] is 5.06%; in assay [2] it was 1.43%; in [3], 1.61%; in [4], 0.8%; in assay [5], 2.64%; in assay [6], 3.22%. The inhibition in assay [7] is 5.35%; in assay [8] it was 3.58%; in assay [9], 4.5%; in assay [10], 2.65%.

For `CCn1c(-c2nonc2N)nc2c(N3CCCC3)nccc21`, the inhibition in assay [1] was -3.39%; in [2], 0.93%; in assay [3] it was 1.39%; in [4] it was 9.47%; in [5], 13%; in assay [6] it was -0.34%. Also, the inhibition in assay [7] was -1.9%; in assay [8], 0.82%; in assay [9] it was 2.63%; in assay [10], -1.01%.

On to `COc1cc(C)c(NC(=O)CN(C)C)cc1Nc1nc(Nc2cccc(F)c2C(N)=O)c2cc[nH]c2n1`, for which the inhibition in assay [1] was -0.35%; in assay [2] it was 2.03%; in assay [3], 0.4%; in [4], -1.1%; in assay [5], 5.3%; in [6] it was 1.75%. The inhibition in [7] came out at 6.19%; in [8], 2.96%; in assay [9], 5%; in assay [10] it was 5.98%.

Regarding `CN(C)c1cc2c(Nc3ccc4nc(Cc5ccccc5)[nH]c4c3)ncnc2cn1`, the inhibition is 55.3% in assay [1]; 3.16% in assay [2]; 7.23% in [3]; 66.6% in assay [4]; 77.6% in assay [5]; 16.1% in assay [6]. Further, the inhibition worked out at 48.1% in [7], 27.3% in [8], 40.3% in [9] and 3.48% in assay [10].

For the compound `COc1cc(C=NNc2ncnc3c2cnn3-c2ccccc2)ccc1O`, the inhibition in [1] amounted to 5.56%; in assay [2] it was 5.59%; in assay [3], 13.6%; in assay [4] it was 6.29%; in [5], 36.2%; in assay [6], 27.3%. Further, the inhibition in assay [7] turned out to be 79.6%; in [8], 6.66%; in assay [9] it was 38.2%; in assay [10], 0.71%.

On to `Fc1cccc(COc2ccc(Nc3ncnc4sc(-c5cccs5)cc34)cc2Cl)c1`, for which the inhibition in assay [1] was 3.11%; in [2], -0.48%; in assay [3], 0.6%.

Regarding `NS(=O)(=O)c1ccc(N/N=C2\C(=O)Nc3ccc(C(=O)NCCc4c[nH]cn4)cc32)cc1`, the inhibition in assay [1] was 9.56%; in assay [2], 1.41%; in assay [3] it was 5.19%; in assay [4], 2%; in [5], 4.43%; in assay [6], 5.09%. For the same compound, the inhibition in assay [7] was 5.32%; in [8] it was 3.18%; in assay [9], 3.48%; in assay [10], 2.7%.

With `COc1ccc(COc2ccc(Cc3cnc(N)nc3N)cc2OC)cc1`, the inhibition in [1] is -3.17%; in assay [2], 8.57%; in [3], 8.13%; in assay [4], -0.51%; in assay [5], 5.41%; in assay [6], 0.93%. The inhibition in assay [7] is -1.26%; in [8], -1.47%; in assay [9] it was -1.95%.

For `CS(=O)(=O)CCNCc1nc(-c2ccc3ncnc(Nc4ccc(F)c(Cl)c4)c3c2)cs1`, the figures for the inhibition in [1], in assay [2] and in assay [3] were 5.64%, 7.7% and 10.9%, respectively.

As to `O=C1Nc2ccc(C(=O)c3ccco3)cc2C1=Cc1cc(Cl)c(O)c(Cl)c1`, the inhibition was determined as 7.85% in assay [1]; 2.1% in [2]; 6.8% in assay [3]; 1.89% in [4]; 5.16% in [5]; 4.06% in assay [6]. Moreover, the inhibition in assay [7] was determined as 13.7%; in assay [8], 3.88%; in [9], 19.6%; in [10] it was 1.42%.

`Cc1ccc(C(=O)NC2CCCCC2)cc1-c1ccc(C(=O)NCC2CC2)cc1`: the inhibition in assay [1] is 1.73%; in assay [2], 3.79%; in [3], 6.99%; in assay [4], 10.6%; in assay [5] it was 14.3%; in assay [6], 1.02%. For the same compound, the inhibition in assay [7] is 0.13%; in assay [8] it was 1.18%; in [9], 0.87%; in assay [10], 0.94%.

Turning to `O=C1NC(=O)C(c2ccc(Cl)cc2)=C1Nc1ccc(Cl)c(C(=O)O)c1`, the inhibition in assay [1] was -4.62%; in assay [2], 0.03%; in assay [3] it was 2.46%; in assay [4], 1.07%; in assay [5], 6.73%; in assay [6], -2.2%. For the same compound, the inhibition was 6.41% in [7], 0.32% in [8], 1.03% in [9] and -0.88% in assay [10].

Regarding `CC(=O)Nc1cccc(C#Cc2cncnc2Nc2ccc(OCc3cccc(F)c3)c(Cl)c2)n1`, the inhibition in assay [1] was determined as 3.91%; in [2] it was 2.33%; in [3], 1.71%; in assay [4], 69.5%; in assay [5], 77.7%; in [6] it was 24.8%. The inhibition in assay [7] is 72.5%; in [8], 29.1%; in [9], 55.6%; in [10], 0.03%.

For `COC(=O)Nc1nc2cc(Oc3ccc(NC(=O)Nc4cccc(C(=O)O)c4)cc3)ccc2[nH]1`, the inhibition in [2] is 8.64%; in assay [3] it was 48.8%; in [4] it was -1.69%; in assay [5] it was -2.11%; in assay [6] it was 2.63%; in [7], 2.26%. Moreover, the inhibition was determined as 2.15% in [8], 0.36% in [9] and 1.78% in assay [10].
